Experimental data published in the supplement of paper PMC6555819.

Assays:
Assay in all cases: PBM binding z-score (relative to random genomic background probes); higher = stronger binding; sequences stand for … in GC…GCGATTGACAGCGTAGAATGAAGG
[1] = tested on: PPARg:RXRa DBDmut IVT, anti-RXR (DBD mutation: RXRa K156A/R161A, NR concentration 270 nM, RXRa partner concentration 90 nM)
In short: (§1)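 The probes on custom Agilent 4×180K protein-binding microarrays were double-stranded, with 34-nt variable regions bearing direct-repeat seeds, single-nucleotide variants, half-site ablations and random human genomic background sequences. Incubation lasted 1 h with ligand-free nuclear receptor dimers in PBS pH 7.4, 2% milk, 0.02% Triton X-100, 1 mM DTT, 0.2 mg/mL BSA and 0.4 mg/ml salmon testes DNA. Antibodies against each partner (one per run) detected bound dimers, and fluorescence scans were regression-normalized. Binding z-scores take the random background probes as reference.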

[2] = tested on: PPARg:RXRa IVT, anti-PPARg (NR concentration 270 nM, RXRa partner concentration 90 nM)
In short: as §1

[3] = tested on: PPARg DBDmut:RXRa IVT, anti-PPARg (DBD mutation: PPARg1 K132A/R137A, NR concentration 270 nM, RXRa partner concentration 90 nM)
In short: as §1

[4] = tested on: PPARg DBDmut IVT, anti-PPARg (DBD mutation: PPARg1 K132A/R137A, NR concentration 270 nM)
In short: as §1

[5] = tested on: PPARg homodimer (NR concentration 180 nM)
In short: as §1

[6] = tested on: PXR:RXRa (NR concentration 270 nM, RXRa partner concentration 90 nM)
In short: as §1

[7] = tested on: PXR homodimer (NR concentration 270 nM)
In short: as §1

[8] = tested on: RARa:RXR (NR concentration 270 nM, RXRa partner concentration 90 nM)
In short: as §1

[9] = tested on: RARa homodimer (NR concentration 270 nM)
In short: as §1

[10] = tested on: RARb:RXRa (NR concentration 270 nM, RXRa partner concentration 90 nM)
In short: as §1

[11] = tested on: RARb homodimer (NR concentration 270 nM)
In short: as §1

[12] = tested on: RARg:RXRa (NR concentration 270 nM, RXRa partner concentration 90 nM)
In short: as §1

[13] = tested on: RARg homodimer (NR concentration 270 nM)
In short: as §1

[14] = tested on: RXRa DBDmut IVT, anti-RXR (DBD mutation: RXRa K156A/R161A, NR concentration 90 nM)
In short: as §1

[15] = tested on: RXRa homodimer (NR concentration 180 nM)
In short: as §1

[16] = tested on: THRa:RXRa (NR concentration 90 nM, RXRa partner concentration 90 nM)
In short: as §1

[17] = tested on: THRa homodimer (NR concentration 90 nM)
In short: as §1

[18] = tested on: VDR homodimer (NR concentration 270 nM)
In short: as §1

| Sequence | PBM binding z-score [1] | PBM binding z-score [2] | PBM binding z-score [3] | PBM binding z-score [4] | PBM binding z-score [5] | PBM binding z-score [6] | PBM binding z-score [7] | PBM binding z-score [8] | PBM binding z-score [9] | PBM binding z-score [10] | PBM binding z-score [11] | PBM binding z-score [12] | PBM binding z-score [13] | PBM binding z-score [14] | PBM binding z-score [15] | PBM binding z-score [16] | PBM binding z-score [17] | PBM binding z-score [18] |
| --- | --- | --- | --- | --- | --- | --- | --- | --- | --- | --- | --- | --- | --- | --- | --- | --- | --- | --- |
| CCTGCTAGGGCATGGTCAGCTAATCTACAGTATG | 1.27 | 0.942 | -0.789 | -1.21 | -0.604 | -0.584 | -0.686 | -0.414 | -0.802 | 1.43 | 0.406 | 0.464 | 1.07 | -0.538 | -0.195 | -0.371 | -0.949 | -0.585 |
| ACTAGCAGGCCAAGGGTCACTCAAGATTAGTCCG | 0.983 | 4.06 | -0.0619 | -0.0525 | 2.65 | 3.21 | -0.112 | 3.84 | 0.215 | 3.41 | 3.86 | 4.17 | 3.74 | 0.678 | 3.93 | 2.65 | 0.199 | 1.29 |
| ATCGAAAGGTCGATGGTGAGTATACCCACCCGAA | -0.671 | 0.8 | 0.684 | 0.102 | 1.04 | 1.51 | -0.361 | 2.18 | 0.322 | 3.03 | 1.45 | 3.25 | 3.01 | 0.438 | 3.21 | 1.26 | -0.577 | 0.213 |
| CCATACGGGTCAAGGTTATAGCACGGGTGGTACG | 1.2 | 3.15 | 0.543 | -0.539 | 2.1 | 3.06 | 0.247 | 3.82 | 0.795 | 4.1 | 3.43 | 4.7 | 4.33 | 0.452 | 4.65 | 2.85 | 0.691 | 1.15 |
| GCATATAGGTAATACGAGGTGAAAGTCCGATTGT | 4.42 | 3.44 | 0.607 | 1.33 | 0.669 | 0.96 | 0.299 | 1.27 | 0.304 | 0.336 | 0.883 | 0.378 | 0.419 | 0.527 | 0.781 | 4.46 | 1.41 | -0.0522 |
| GCTGCTACGTCAACTGATGGTCAGCTAAAGCTCG | -0.232 | -0.749 | -0.632 | -1.06 | -1.02 | -0.736 | -1.23 | -0.62 | -1.34 | -0.291 | -0.272 | -0.163 | -0.441 | -0.129 | -0.367 | -0.498 | -0.948 | -0.701 |
| TCGAGTAGGTTAGTAGGGGCATTCAGCCAACATA | 2.98 | 3.4 | 0.408 | 0.00263 | 0.668 | 0.244 | 0.000181 | 0.287 | 0.25 | 0.637 | 0.576 | 0.0411 | -0.0163 | 0.422 | 0.366 | 0.542 | 0.108 | 0.677 |
| CAAACTAGGTCACGAAAGGTCAAAGTCGAATGAC | 8.54 | 9.04 | 3.28 | 2.22 | 5.79 | 7.14 | 2.95 | 7.8 | 3.54 | 5.84 | 5.65 | 7.91 | 8.57 | 2.39 | 7.98 | 5.23 | 2.6 | 3.77 |
| ACAGTCAGGTGAGTGAAGGTAACTCAGCTGGACG | 0.794 | 0.82 | -0.123 | -0.515 | -0.608 | -0.47 | -0.728 | -0.00233 | 0.0121 | 0.775 | -0.0774 | 0.2 | 0.617 | -0.471 | 0.122 | 1.63 | -0.205 | -0.58 |
| ACTTACGGGTGAACGAGGTTATAGCACGCGTATA | 2.06 | 2.61 | 0.498 | 1.4 | 0.965 | 1.75 | 0.287 | 2.01 | 0.821 | 1.19 | 1.2 | 1.47 | 0.987 | 0.294 | 2.06 | 2.39 | 0.511 | 1.01 |
| CAAACTAGGGCACGAAAGGTCAAAGTCGAATGAC | 7.59 | 8.38 | 2.22 | 0.682 | 2.46 | 5.93 | 1.28 | 6.53 | 1.46 | 4.98 | 5.2 | 6.2 | 5.83 | 1.44 | 6.29 | 4.84 | 0.977 | 1.87 |
| ATCTCTAGGTAAAGATAGTCCAGTGAATGCAAAT | 2.01 | 1.66 | 1.44 | 0.736 | 0.414 | -0.159 | 0.523 | -0.259 | 0.93 | -0.257 | -0.17 | 0.22 | 0.658 | 0.0705 | 0.108 | 0.341 | 0.315 | 0.0378 |
| TCTTGTAGATCAGCAGGTTATGAAAGCTGGCCAA | 1.43 | 0.523 | -0.144 | 0.592 | -0.672 | 0.11 | -0.253 | 0.383 | -0.663 | 0.164 | -0.0555 | -0.168 | -0.428 | 0.64 | 0.311 | 0.276 | -0.466 | -0.405 |
| CCTAGTTGGTCAGGAGGTCGCACACCGGATATGA | 0.576 | 1.51 | -0.0553 | -0.0724 | 1.86 | 1.24 | 0.681 | 1.59 | 1.17 | 1.98 | 2.18 | 2.4 | 1.98 | -0.149 | 1.86 | 1.66 | 0.99 | 1.59 |
| GTACCAAGGTGAATACGTCGTTGATGAGTAGGCG | 1.17 | 1.59 | -0.251 | -0.137 | -0.116 | -0.261 | -0.456 | 0.186 | 0.0524 | 1.03 | 0.139 | 0.764 | 0.692 | -0.417 | 0.56 | 1.19 | 0.199 | -0.342 |
